# Assay results as given in PubChem BioAssay AID1981 (Southern Research Specialized Biocontainment Screening …, 2009).
# Out of some 2,200 compounds screened, about 480 (22%) were called active. How the calls were made is not given here. The list is a sample of the results. Results with a measured potency or affinity are listed apart.
# Assay: S. Typhimurium GFP fluorescence modified counterscreen for PhoP regulon inhibitor project dose response (AID 1981);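 further: 0% = induced DMSO wells and 100% = uninduced wells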
# Conditions: 4 h; series mostly up to 150 µM; inhibition: at the top concentration
row,SMILES,inhibition
1,COc1cccc(N=Cc2c[nH][nH]c2=O)c1,-0.27% (inactive)
2,O=C(OCc1ccccc1)Oc1cncc(C(=O)O)c1,11.2% (inactive)
3,COC(=O)c1ccc(C(=O)OC)c(NC(=O)COc2ccccc2OC)c1,-0.88% (inactive)
4,CC(=O)Nc1nc2nc(-c3ccccc3)cc(-c3ccccc3)n2n1,-10.5% (inactive)
5,CCOC(=O)C(/C=C(\C#N)C(=O)OCC)=C(/N)N1CCN(c2c(C)cccc2C)CC1,-22.8% (inactive)
6,O=C(CCN1CCc2ccccc2C(c2ccccc2)C1)c1ccc2c(c1)OCCO2 (stereo not given),30.5% (inactive)
7,CCCC(=O)c1c[nH]c(C(=O)NCCCN2CCOCC2)c1,-18.2% (inactive)
8,O=C(c1ccc(CSc2nc3ccncc3[nH]2)cc1)N1CCN(c2cccc(Cl)c2)CC1,-35.5% (inactive)
9,O=S(=O)(c1ccc(F)c2ccccc12)N1CCCCC1,-5.03% (inactive)
10,COc1ccc(-c2[nH]ncc2/C=C(\C#N)C(=O)NC2CC2)cc1,-18.2% (inactive)
11,COC(=O)C1=C(C)N(C)C(=O)/C1=C\c1ccco1,-11.7% (inactive)
12,COC(=O)c1ccc(NC(=S)NCCc2cccc(C)c2)cc1,-3.52% (inactive)
13,COc1ccc(S(=O)(=O)n2nc(OC(=O)c3ccccc3Br)cc2N)cc1,3.07% (inactive)
14,CN(C(=O)C1CCOC1)c1nnc(-c2ccccn2)s1 (stereo not given),-18.9% (inactive)
15,O=C1NC(c2ccc3c(c2)OCO3)Oc2ccccc21 (stereo not given),-11.6% (inactive)
16,CCn1nnc(-c2ccccc2NS(=O)(=O)c2ccc(S(=O)(=O)N3CCCCCC3)cc2)n1,-13.5% (inactive)
17,Cc1cc(C(=O)N/N=C/c2ccc[nH]2)no1,-6.52% (inactive)
18,CC(C)CCNC(=S)Nc1ccc([N+](=O)[O-])cc1,17.3% (inactive)
19,O=C(NC1CCN(C(=O)N2c3ccccc3Sc3ccccc32)CC1)c1ccco1,-18.3% (inactive)
20,Cc1cc(CNC(=O)Nc2ccc3c(c2)OCO3)nn1C,-1.45% (inactive)
21,O=C(COc1ccc2ccccc2c1)N1CCN(CC2CC3C=CC2C3)CC1 (stereo not given),-22.7% (inactive)
22,COCC(=O)N(Cc1ccco1)c1nnc(C2CCOC2)s1 (stereo not given),-13.3% (inactive)
23,CCCc1nn(C)c2c1C(c1cccnc1)C(C#N)=C(N)O2 (stereo not given),10.6% (inactive)
24,CCOC(=O)C1(S(=O)(=O)c2ccccc2)CCN(Cc2ccc(Cl)cc2)CC1,6.33% (inactive)

row,SMILES,inhibition
1,O=C(CN1C(=O)c2ccccc2C1=O)N1CCN(c2ccccn2)CC1,-16.9% (inactive)
2,Cc1ccc(/C=C/c2nnc(-c3ccc(C)cc3)o2)cc1,-10.9% (inactive)
3,CC(=O)n1cc(/C=N/NC(=O)c2sc(C)nc2C)c2ccccc21,12.1% (inactive)
4,COc1ccc2ccccc2c1/C=N/NC(=O)c1sc(N)c(C#N)c1C,8.92% (inactive)
5,COc1ccc(OCCn2cc(/C=N/NC(=O)c3ccncc3)c3ccccc32)cc1,-13.5% (inactive)
6,COc1ccc(C2CC(c3ccccc3)=NN2c2ccc(/C=N/NC(=O)c3ccncc3)cc2)cc1 (stereo not given),-10.1% (inactive)
7,COc1ccc2c(c1)CC1(CN2C)C(=O)NC(=O)N(c2ccc(F)cc2)C1=O (stereo not given),1.85% (inactive)
8,O=C1Nc2ccc(F)cc2C12SCCS2,2.27% (inactive)
9,Cc1cc2ncn(CC(O)COc3cccc(C(=O)O)c3)c2cc1C (stereo not given),-1.34% (inactive)
10,COc1cc([N+](=O)[O-])ccc1NC(=O)CN(C)C,7.69% (inactive)
11,COc1cc([N+](=O)[O-])cc(/C=N/NC(=O)c2cccnc2)c1O,27.7% (inactive)
12,C#CC(C)(CC)NC(=O)c1cc(OC)c(OC)c(OC)c1 (stereo not given),-16.3% (inactive)
13,CC(C)(C)c1cc2cccnc2n1Cc1cccc(Cl)c1,10.3% (inactive)
14,COc1ccc(Cl)cc1C(=O)Nc1ccc(NC(=O)c2ccco2)cc1,2.6% (inactive)
15,O=C(O)CCc1nn2c3ccccc3n(CC(=O)c3ccccc3)c2nc1=O,-7.66% (inactive)
16,Nc1ncncc1-c1ccc(Cl)cc1,23.2% (inactive)
17,Nc1c(-c2ccccc2)cnn1-c1cccc([N+](=O)[O-])c1,6.43% (inactive)
18,CCOC(=O)C1CCCN(C(=O)Cc2ccc(Cl)cc2)C1 (stereo not given),-1.97% (inactive)
19,CC1=CC(C)C2(CO)COC(c3ccccc3O)C1C2C (stereo not given),-11.4% (inactive)
20,CNc1nc(-c2ccccn2)nnc1-c1ccccc1,5.61% (inactive)
21,Nc1nc(Nc2ccc(Cl)cc2)n[nH]1,1.77% (inactive)
22,Cc1ccc2c(CN3CCC(C)CC3)cc(=O)oc2c1,14.3% (inactive)
23,Cc1[nH]c2ccccc2c1C1=NNC(=Nc2ccc(F)cc2)SC1,4.54% (inactive)
24,CCN1/C(=C/C(C)=C/c2sc3ccccc3[n+]2CC)Sc2ccccc21,-25.4% (inactive)

row,SMILES,inhibition
1,COc1ccc(C(=O)COc2nc(C)cc(C)c2C#N)cc1,-2.08% (inactive)
2,Cc1cc(-c2csc(NC(=O)c3ccc(S(=O)(=O)N(C)C)cc3)n2)c(C)n1-c1ccccc1,37.3% (inactive)
3,CC1(C)CC(=O)c2c(nc3ccccc3c2N)C1,15.4% (inactive)
4,Cc1nn(-c2ccc(Cl)cc2)c2[nH]c(=O)c(CNCc3ccc4c(c3)OCO4)cc12,-13.3% (inactive)
5,CC(O)c1ccc(OCCN(C)c2ccccn2)cc1 (stereo not given),-4.92% (inactive)
6,Cc1cc(C)n(-c2ccc(C(=O)Nc3nc4ccccc4s3)cc2)n1,22.7% (inactive)
7,CC(=O)c1c(N2CCN(C(=O)C3CCCO3)CC2)nc(=S)n(-c2ccccc2)c1C (stereo not given),-7.59% (inactive)
8,O=S(=O)(Cc1ccccc1Cl)N1CCN(Cc2ccc3c(c2)OCO3)CC1,-16.8% (inactive)
9,Cc1ccc(-n2c(C)cc(C3=NNC(=NC4CC4)SC3)c2C)cc1C,-3.95% (inactive)
10,Cc1nc2ccccc2c(=O)n1/N=C/c1ccc(N(C)C)cc1,-8.07% (inactive)
11,c1ccc(Cc2nnc(-c3ccccc3)o2)cc1,-14.2% (inactive)
12,NCCCCCc1nnc(SCc2ccc(Cl)c(Cl)c2)o1,2.34% (inactive)
13,O=C(c1ccc(-c2ccccc2)cc1)c1ccccc1C(=O)N1CCOCC1,-16.8% (inactive)
14,COc1ccc(N2CCN(C(=O)C3CCCO3)CC2)cc1 (stereo not given),0.62% (inactive)
15,O=C(c1ccc(Cl)cc1Cl)C1(n2cncn2)Oc2ccccc2C1O (stereo not given),-5% (inactive)
16,Cc1cccc(-n2ncc3c(NCc4ccc5c(c4)OCO5)ncnc32)c1,-7.68% (inactive)
17,Brc1ccc2cccnc2c1,-12.2% (inactive)
18,O=C1C2C3c4ccccc4C(c4ccccc43)C2C(=O)N1c1cccc2cccnc12 (stereo not given),-8.36% (inactive)
19,Cc1ccc(C=Nc2ccccc2C(N)=O)cc1,17.5% (inactive)
20,CCOc1c(Br)cc(CNCc2cccs2)cc1OC,-0.6% (inactive)
21,Clc1ccc(Cn2ncc3c(NCc4ccco4)ncnc32)c(Cl)c1,5.71% (inactive)
22,Cc1ccc(NC(=O)CCCSc2nc3ccccc3[nH]2)cc1,28.1% (inactive)
23,O=C(Nc1cccnc1)c1cc(F)cc(F)c1,-0.92% (inactive)
24,Cc1cc(C)c2nc(NNC(=O)c3ccc(S(=O)(=O)N4CCCCC4)cc3)sc2c1,17.3% (inactive)

row,SMILES,inhibition
1,COC(=O)c1sccc1NC(=O)C1C2C=CC(O2)C1C(=O)O (stereo not given),-1.72% (inactive)
2,Nc1ccc(C(=O)OCc2nc3ccccc3[nH]2)cc1,-1.26% (inactive)
3,CCN1CCN(C(=O)c2ccc(COc3ccc(Cl)cc3)o2)CC1,10.1% (inactive)
4,CCOc1ccc(CCNC(=O)c2cc3sc(Cl)cc3n2C)cc1OCC,-3.59% (inactive)
5,CCOc1ccc(/C=N/O)cc1,-0.89% (inactive)
6,O=C(O)Cc1sc(Nc2ccc(Cl)cc2)nc1-c1cccs1,-2.18% (inactive)
7,S=C(c1ccc2c(c1)OCO2)N1CCCC1,-6.34% (inactive)
8,Cc1ccc(-c2n[nH]c(=S)n2/N=C/c2cc3c(cc2[N+](=O)[O-])OCO3)cc1,-15.8% (inactive)
9,O=c1[nH]c(SCc2nc3ccccc3c(=O)n2-c2ccccc2C(F)(F)F)nc2ccccc12,-13.6% (inactive)
10,CCC(OC(=O)C(NC(=O)c1ccccc1)c1ccccc1)C(=O)Nc1cc(C)on1 (stereo not given),5.39% (inactive)
11,S=c1[nH]nc(Cc2cccc3ccccc23)o1,-10.1% (inactive)
12,Cc1ccc(S(=O)(=O)N2C(=O)CCC2C(=O)N2CCN(C)CC2)cc1 (stereo not given),-2.92% (inactive)
13,CN(C)c1nc(N)nc(Cn2ccnc2)n1,-5.8% (inactive)
14,CC(NCc1ccc(Cl)c(Cl)c1)C(O)c1ccccc1 (stereo not given),-19% (inactive)
15,CCCc1cc(C(=O)Cc2ccc(C(=O)OCC)o2)c(O)cc1O,-3.34% (inactive)
16,COc1ccc(C(=O)Nn2c(SCC(=O)N3CCC(C)CC3)nc3ccccc3c2=O)cc1,-14.4% (inactive)
17,O=C(COc1ncnc2sccc12)N1CCN(S(=O)(=O)c2ccc(Cl)cc2)CC1,29.1% (inactive)
18,O=S(=O)(c1ccc2c(c1)OCCO2)N1CCN(c2cccc(Cl)c2)CC1,-19.9% (inactive)
19,COc1ccc(N(C(=O)CCl)C(C(=O)NCCc2ccccc2)c2cccs2)cc1 (stereo not given),4.65% (inactive)
20,S=C(Nc1ccc2snnc2c1)N1CCN(c2ccccn2)CC1,-9.77% (inactive)
21,CCn1c2ccccc2c2nnc(SCC(=O)Nc3ccc4c(c3)OCO4)nc21,2.92% (inactive)
22,CCCn1c(SCC(=O)c2c(C)[nH]c(C)c2C(=O)OCC)nc2ccccc21,-12.6% (inactive)
23,Clc1ccc(CNc2ccc(CNc3ncn[nH]3)cc2)cc1,-3.52% (inactive)
24,COc1cc(CNc2ccc(CNc3ncn[nH]3)cc2)ccc1OCc1ccccc1,-24.6% (inactive)

row,SMILES,inhibition
1,CC(C)(C)c1n[nH]c(=S)n(/N=C/c2cccs2)c1=O,-8.95% (inactive)
2,Cc1cccc(Nc2nnc(SCC(=O)NC3CCCc4ccccc43)s2)c1 (stereo not given),1.85% (inactive)
3,CCCCOc1ccc(S(=O)(=O)NNC(=O)C2Cc3c(ccc4ccccc34)O2)cc1 (stereo not given),-5.32% (inactive)
4,Clc1ccc(SCCCCn2ccnc2)cc1,8.1% (inactive)
5,Cc1c(NS(=O)(=O)c2ccccc2)c(=O)n(-c2ccccc2)n1C,-9.48% (inactive)
6,CN1CCN(Cc2nc3ccccc3c(=O)[nH]2)CC1,-4.9% (inactive)
7,CC(O)CNc1cc(N)c([N+](=O)[O-])cc1[N+](=O)[O-] (stereo not given),14.6% (inactive)
8,O=P1(NC2CCCC2)COc2ccccc2OC1,-4.44% (inactive)
9,c1ccc(Nc2nc3ccccc3[nH]2)nc1,-5.82% (inactive)
10,c1ccc(Nc2ccnc(Nc3ccccc3)n2)cc1,-7.88% (inactive)
11,O=C1CN(C(=O)COC(=O)CCC(=O)c2ccc3c(c2)OCCO3)c2ccccc2N1,-5.91% (inactive)
12,CSC(=NS(=O)(=O)c1ccccc1)SC,12.9% (inactive)
13,O=C(c1ccccc1)C(CN1CCCC1)c1ccccc1 (stereo not given),22.5% (inactive)
14,NC1=NC(=Nc2ccc(Cl)cc2)c2ccccc21,4.99% (inactive)
15,C(=Nc1ccc(Nc2ccccc2)cc1)c1ccc2ccccc2c1,6.23% (inactive)
16,CCOC(=O)N1CCN(c2nc(C)c3c(n2)CCCC3=O)CC1,-14.1% (inactive)
17,Cc1cc(=O)oc2cc(OCC(O)CN3CCc4ccccc4C3)ccc12 (stereo not given),13.5% (inactive)
18,CN1CCCC(OC(=O)c2ccc3c(c2)OCCO3)C1 (stereo not given),-4.27% (inactive)
19,COc1nc(N(c2ccccc2)c2ccccc2)nc(-n2ccnc2)n1,-7.09% (inactive)
20,COCCCNc1ccnc2c(Cl)cccc12,-3.72% (inactive)
21,COc1ccc(-c2cc(C(=O)Nc3ccc(S(=O)(=O)Nc4ncccn4)cc3)c3ccccc3n2)cc1,-10.9% (inactive)
22,CN(CC(=O)NCc1cccc(F)c1)C(=O)c1ccco1,-7.79% (inactive)
23,COC(=O)c1ccc(Sc2ccccc2NS(=O)(=O)c2ccc(C)cc2)nc1,0.44% (inactive)
24,O=C(c1ccco1)N1CCN(c2ncnc3c2[nH]c2ccccc23)CC1,10.7% (inactive)
